Results taken from PubChem BioAssay.
Calls of active or inactive are those of the source.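 The calls were made as follows, unless noted: active = luciferase signal above three times the same-plate solvent-only control wells; inactive = the rest.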

What was measured:
[1] = molecular target: NAD(+) hydrolase SARM1 (Homo sapiens) (UniProt Q6SZW1); assay: SARM1 TIR NADase inhibitors, cell lysate, NAD-Glo luminescence (AID 1508614;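 active = compound whose remaining NAD level is above about 45 nM, limit read from the data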;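 also: higher remaining NAD means stronger inhibition of SARM1 NADase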); conditions: SAM-TIR HEK293T lysate NADase, at 1 µM, stronger effect = higher value
NAD(+) hydrolase SARM1 (Homo sapiens), sequence (Q6SZW1 whole entry, looked up): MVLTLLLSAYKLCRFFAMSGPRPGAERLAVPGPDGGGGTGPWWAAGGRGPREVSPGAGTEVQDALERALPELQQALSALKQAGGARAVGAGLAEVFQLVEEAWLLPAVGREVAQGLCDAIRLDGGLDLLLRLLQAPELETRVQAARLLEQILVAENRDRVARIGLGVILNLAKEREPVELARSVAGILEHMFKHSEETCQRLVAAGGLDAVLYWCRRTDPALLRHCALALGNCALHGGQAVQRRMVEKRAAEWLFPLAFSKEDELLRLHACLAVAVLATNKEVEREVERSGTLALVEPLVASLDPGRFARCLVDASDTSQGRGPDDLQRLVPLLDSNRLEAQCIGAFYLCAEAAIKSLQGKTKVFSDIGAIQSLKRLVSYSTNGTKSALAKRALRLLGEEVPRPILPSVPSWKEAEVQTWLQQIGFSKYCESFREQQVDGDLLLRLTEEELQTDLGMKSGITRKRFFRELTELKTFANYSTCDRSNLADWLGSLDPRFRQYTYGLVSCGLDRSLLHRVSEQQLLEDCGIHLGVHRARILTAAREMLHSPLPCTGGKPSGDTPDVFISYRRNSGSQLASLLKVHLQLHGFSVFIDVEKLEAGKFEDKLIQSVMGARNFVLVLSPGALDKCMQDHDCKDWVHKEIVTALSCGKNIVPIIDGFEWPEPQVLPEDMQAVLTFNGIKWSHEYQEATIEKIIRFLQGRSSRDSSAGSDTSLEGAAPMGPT

[2] = LFS_MB_P medulloblastoma growth inhibition, cell-based, chromothripsis tumors, cisplatin or BGB combos (AID 1671449; in the data active = inhibition above about 80%;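 also: cells exposed for 96 hours; 0% = vehicle DMSO and 100% = killing by high DMSO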); conditions: LFS_MB_P medulloblastoma cells
[3] = HDN33 neuroblastoma growth inhibition, cell-based, chromothripsis tumors, cisplatin or BGB combos (AID 1671450; in the data active = inhibition above about 80%;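 also: cells exposed to compound for four days; 0% = vehicle DMSO and 100% = cell killing by high DMSO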); conditions: HDN33 neuroblastoma cells, stronger effect = higher value
[4] = ICB984 medulloblastoma cell growth inhibition, synergistic combos for chromothripsis tumors, cisplatin or BGB combos (AID 1671451; call rule not given here;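 also: cells exposed for 96 hours before readout; 0% = vehicle DMSO and 100% = killing by high DMSO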); conditions: ICB984 medulloblastoma cells, drug combinations, stronger effect = higher value
[5] = HTB85 osteosarcoma cell growth inhibition, synergistic combos for chromothripsis tumors, BGB or cisplatin IC20 combos (AID 1671453; in the data active = inhibition above about 80%;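 also: cells exposed for 96 hours before readout; 0% = vehicle DMSO and 100% = high DMSO killing control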); conditions: HTB85 osteosarcoma cells, drug combinations, stronger effect = higher value
[6] = MDA-MB-436 breast carcinoma cell growth inhibition, synergistic combos for chromothripsis tumors, BGB or cisplatin combos (AID 1671458; call rule not given here;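 also: cells exposed for 96 hours; 0% = vehicle DMSO and 100% = killing by high DMSO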); conditions: MDA-MB-436 breast carcinoma growth inhibition, drug combinations, stronger effect = higher value
[7] = growth inhibition of BT084 medulloblastoma cells, cell-based, ICGC_MB145, cisplatin and BGB IC40 combos (AID 1671461; in the data active = inhibition above about 80%;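 also: cells exposed to drugs for 96 hours; 0% = vehicle DMSO and 100% = high DMSO full killing control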); conditions: drug combinations, stronger effect = higher value
[8] = growth inhibition of RCMB18 medulloblastoma cells, cell-based, cisplatin and BGB IC40 combos (AID 1671462; in the data active = inhibition above about 80%;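 also: cells exposed to compound for four days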); conditions: stronger effect = higher value
[9] = growth inhibition of CRL1545 osteosarcoma cells, cell-based, cisplatin and BGB IC20 combos (AID 1671464; in the data active = inhibition above about 80%;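 also: cells exposed to compound for 96 hours before readout; 0% = vehicle DMSO and 100% = high DMSO killing control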); conditions: stronger effect = higher value
[10] = molecular target: Mitogen-activated protein kinase 7 (Homo sapiens) (UniProt Q13164); assay: ERK5 transactivation activators in reporter cells, primary screen, cell-based, HTS (AID 1508626); conditions: HeLa Gal4-ERK5 transactivation, 18 h, at 5 µM, stronger effect = higher value;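 also: luciferase driven by Gal4-ERK5 fusion binding five Gal4 sites before minimal TATA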
Mitogen-activated protein kinase 7 (Homo sapiens), sequence (Q13164 whole entry, looked up, the tested form may be a part): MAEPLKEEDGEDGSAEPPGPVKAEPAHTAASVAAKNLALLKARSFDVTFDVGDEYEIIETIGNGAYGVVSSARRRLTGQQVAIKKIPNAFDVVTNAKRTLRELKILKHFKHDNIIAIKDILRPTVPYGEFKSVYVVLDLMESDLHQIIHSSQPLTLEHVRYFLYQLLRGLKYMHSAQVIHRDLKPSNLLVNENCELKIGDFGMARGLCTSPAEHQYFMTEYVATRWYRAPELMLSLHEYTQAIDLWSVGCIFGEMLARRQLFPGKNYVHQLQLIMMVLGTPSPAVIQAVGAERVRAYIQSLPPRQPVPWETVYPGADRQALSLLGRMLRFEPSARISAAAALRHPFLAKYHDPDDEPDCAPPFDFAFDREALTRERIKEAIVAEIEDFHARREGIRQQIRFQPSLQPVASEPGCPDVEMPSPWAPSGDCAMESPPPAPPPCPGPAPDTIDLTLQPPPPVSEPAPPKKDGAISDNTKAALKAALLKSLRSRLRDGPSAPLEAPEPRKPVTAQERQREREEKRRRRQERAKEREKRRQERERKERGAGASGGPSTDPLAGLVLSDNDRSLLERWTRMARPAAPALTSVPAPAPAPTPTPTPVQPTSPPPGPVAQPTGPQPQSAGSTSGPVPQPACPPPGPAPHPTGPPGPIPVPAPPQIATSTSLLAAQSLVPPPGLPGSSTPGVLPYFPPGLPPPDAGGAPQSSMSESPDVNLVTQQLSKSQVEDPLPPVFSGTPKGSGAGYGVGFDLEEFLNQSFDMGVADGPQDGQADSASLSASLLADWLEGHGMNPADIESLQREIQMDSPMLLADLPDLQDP

[11] = measured here: with BGB IC20 combination, at 0.5 µM
[12] = measured here: with cisplatin IC20 combination, at 0.5 µM

For `C=CC1=C(C)C2=CC3=NC(=C(CC(=O)O)C4=NC(=C(C)C4=C(O)O)C=c4[nH]c(c(C)c4CC)=CC1=N2)C(CCC(=O)O)C3C` (configuration not stated), the remaining NAD [1] was 10 nM (inactive), the inhibition ([2]; at 0.5 µM, stronger effect = higher value) was -22.2% (inactive) and the inhibition ([2]; measured here: combination with BGB IC20, at 0.005 µM) was -27.4%. The inhibition ([2]; measured here: combination with BGB IC40, at 0.005 µM) was -20.4%, the inhibition ([2]; measured here: combination with BGB IC40, at 0.05 µM) was -7.95% and the inhibition ([2]; measured here: combination with cisplatin, at 0.5 µM, stronger effect = higher value) was -18.8%. The inhibition ([2]; measured here: combination with cisplatin, at 5 µM, stronger effect = higher value) was -59.6%, the inhibition ([3]; BGB combo, at 5 µM) was -5.94% and the inhibition ([3]; at 0.5 µM) was -6.06% (inactive). For the same molecule, the inhibition ([3]; cisplatin combo, at 5 µM) was 3.3%, the inhibition [3, 11] was -2.85% and the inhibition [3, 12] was 8.33%. The inhibition ([3]; single agent, at 5 µM) was 10.4%, the inhibition ([4]; BGB IC20 combo, at 0.005 µM) was -23.1% and the inhibition ([4]; BGB IC40 combo, at 0.005 µM) was -25.1%. For the same molecule, the inhibition ([4]; BGB IC40 combo, at 0.05 µM) was -20%, the inhibition ([4]; at 0.5 µM) was -26.5% (inactive) and the inhibition ([4]; cisplatin combo, at 0.05 µM) was -20%. The inhibition ([4]; cisplatin combo, at 0.5 µM) was -42.5%, the inhibition ([4]; cisplatin combo, at 5 µM) was -25.5% and the inhibition ([4]; measured here: 5 uM single agent, at 5 µM) was 5.39%. The inhibition ([5]; at 0.5 µM) was -16.7% (inactive), the inhibition ([5]; measured here: with BGB IC20, at 0.5 µM) was -29.2% and the inhibition ([5]; measured here: with BGB IC20, at 5 µM) was -11.5%. It also gave an inhibition ([5]; measured here: with cisplatin IC20, at 0.5 µM) of -27.9%, an inhibition ([5]; measured here: with cisplatin IC20, at 5 µM) of -1.9% and an inhibition ([5]; single agent, at 5 µM) of 1.12%. The inhibition ([6]; at 0.5 µM) was -19% (inactive), the inhibition ([6]; measured here: BGB combination, at 0.5 µM) was -19.5% and the inhibition ([6]; measured here: BGB combination, at 5 µM) was -14.7%. For the same molecule, the inhibition ([6]; measured here: cisplatin combination, at 0.5 µM) was -36.2%, the inhibition ([6]; measured here: cisplatin combination, at 5 µM) was -11.5% and the inhibition ([7]; at 0.5 µM) was -4.34% (inactive). The inhibition ([7]; cisplatin combination, at 0.5 µM) was 3.74%, the inhibition ([7]; cisplatin combination, at 5 µM) was -40.8% and the inhibition ([7]; measured here: BGB IC40 combination 0.05 uM, at 0.05 µM) was -3.49%. For the same molecule, the inhibition ([7]; single agent, at 5 µM) was -10.5%, the inhibition ([8]; at 0.5 µM) was -15.6% (inactive) and the inhibition ([8]; cisplatin combo, at 5 µM) was 30.7%. It also gave an inhibition ([8]; measured here: BGB IC40 combination, at 0.05 µM) of -38.7%, an inhibition ([8]; measured here: combination with cisplatin, at 0.5 µM) of -5.59% and an inhibition ([8]; single agent, at 5 µM) of -26.5%. For the same molecule, the inhibition ([9]; at 0.5 µM) was -23.9% (inactive), the inhibition [9, 11] was 2.58% and the inhibition [9, 12] was -37.1%. For the same molecule, the inhibition ([9]; single agent, at 0.05 µM) was 3.9% and the inhibition ([9]; single agent, at 5 µM) was 17%.
With `O=C(O)C1=C(CSc2nnnn2CS(=O)(=O)O)CS[C@@H]2[C@H](NC(=O)[C@H](O)c3ccccc3)C(=O)N12` the remaining NAD [1] was 10 nM (inactive) and the luciferase signal [10] was 84 AU (inactive).
With `C[C@H](CCC(=O)O)[C@H]1CC[C@H]2[C@@H]3CC[C@@H]4CCCC[C@]4(C)[C@H]3CC[C@]12C` the luciferase signal [10] was 36 AU (inactive).
For `OC[C@@H](O)C(O)[C@@H](O)CO` (some centres not stated), the luciferase signal [10] was 88 AU (inactive).
For `C=CCSC[C@H](N)C(=O)O`, the luciferase signal [10] was 44 AU (inactive).
For `C[C@@H]1C\C=C/C=C/C=C/C=C/[C@H](O[C@@H]2O[C@H](C)[C@@H](O)[C@H](N)[C@@H]2O)C[C@@H]2O[C@](O)(C[C@@H](O)C[C@@H]3O[C@@H]3/C=C\C(=O)O1)C[C@H](O)[C@H]2C(=O)O`, the remaining NAD [1] was 10 nM (inactive) and the luciferase signal [10] was 292 AU (inactive).
In the case of `CC1(C)S[C@@H]2[C@H](N3C(=O)[C@@H](c4ccccc4)NC3(C)C)C(=O)N2[C@H]1C(=O)O`, the remaining NAD [1] is reported as 10 nM (inactive) and the luciferase signal [10] is reported as 40 AU (inactive).
With `C[C@]12CC[C@@H]3c4ccc(OC(=O)c5ccccc5)cc4CC[C@H]3[C@@H]1CC[C@@H]2O` the remaining NAD [1] was 10 nM (inactive) and the luciferase signal [10] was 56 AU (inactive).
In the case of `CC1(C)O[C@H]2[C@H](O)C[C@](O)(C(N)=O)C[C@H]2O1`, the luciferase signal [10] is reported as 20 AU (inactive).
In the case of `O=C(O)C(O)C(O)(Cc1ccc(O)cc1)C(=O)O` (configuration not stated), the luciferase signal [10] is reported as 16 AU (inactive).
For `O=c1c(O)c(-c2ccc(O)cc2)oc2ccccc12`, the luciferase signal [10] was 76 AU (inactive).
In the case of `CO[C@H]1O[C@H](CO)C(O[C@@H]2OC(C(=O)O)[C@@H](O[C@H]3O[C@H](COS(=O)(=O)O)C(O[C@@H]4OC(C(=O)O)[C@@H](O[C@H]5O[C@H](CO)C(O[C@@H]6OC(C(=O)O)[C@@H](O[C@H]7O[C@H](COS(=O)(=O)O)C(O[C@@H]8OC(C(=O)O)=C[C@H](O)C8OS(=O)(=O)O)[C@H](O)[C@H]7NC(C)=O)[C@H](O)[C@H]6O)[C@H](O)[C@H]5NC(C)=O)[C@H](O)[C@H]4O)[C@H](O)[C@H]3NC(C)=O)[C@H](O)[C@H]2O)[C@H](O)[C@H]1NC(C)=O` (some centres not stated), the luciferase signal [10] is reported as 100 AU (inactive).
With `CCN[C@@H]1C[C@H](N)[C@@H](O[C@H]2OC(CN)=CC[C@H]2N)[C@H](O)[C@H]1O[C@H]1OC[C@](C)(O)[C@H](NC)[C@H]1O` the remaining NAD [1] was 10 nM (inactive) and the luciferase signal [10] was 56 AU (inactive).
For `CO[C@H]1C[C@@H]2CC[C@@H](C)[C@@](O)(O2)C(=O)C(=O)N2CCCC[C@H]2C(=O)O[C@H]([C@H](C)C[C@@H]2CC[C@@H](O)[C@H](OC)C2)CC(=O)[C@H](C)/C=C(\C)[C@@H](O)[C@@H](OC)C(=O)[C@H](C)C[C@H](C)\C=C/C=C/C=C/1C`, the remaining NAD [1] was 10 nM (inactive) and the luciferase signal [10] was 64 AU (inactive).
In the case of `CNS(=O)(=O)c1ccc(NC(=O)c2ccccc2C(=O)O)cc1`, the luciferase signal [10] is reported as 28 AU (inactive).
